Laboratory results taken from PubChem BioAssay (NCATS).
Results filed as inconclusive are left out. The source made the active and inactive calls. The call rests on the fitted dose curve; in most records, active means well fitted curve in the direction sought with a large enough effect; inconclusive means small, poorly fitted or top-dose-only effect, or another doubt; inactive means no such curve, though single readings can be large; an effect the other way counts as inactive or inconclusive.

Assays:
[1] = qHTS of pediatric cancer cell lines to identify multiple opportunities for drug repurposing: Confirmatory screen for Rh41 cells (AID 1347123);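 further: 48 h compound exposure; nearly all actives have a fitted effect of over 60% in size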
Outline: (§1)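 Cells (500-1,000/well) in growth media were settled 5 h at 37 degrees C, then given compounds for 48 h. Viability was read as CellTiter-Glo luminescence. Primary runs used MIPE at 11 points (0.78 nM-46 µM) and NPC at 8 points (0.59 nM-46 µM); follow-ups used 11 points.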

[2] = qHTS of pediatric cancer cell lines to identify multiple opportunities for drug repurposing: Confirmatory screen for Rh18 cells (AID 1347125); further: nearly all actives have a fitted effect of over 55% in size
Outline: as §1

[3] = qHTS of pediatric cancer cell lines to identify multiple opportunities for drug repurposing: Confirmatory screen for Rh30 cells (AID 1347126); further: nearly all actives have a fitted effect of over 55% in size
Outline: as §1

[4] = qHTS of pediatric cancer cell lines to identify multiple opportunities for drug repurposing: Confirmatory screen for SK-N-SH cells (AID 1347129);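 further: cells exposed to compound for 48 h before viability read; nearly all actives have a fitted effect of over 60% in size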
Outline: as §1

[5] = qHTS of pediatric cancer cell lines to identify multiple opportunities for drug repurposing: Confirmatory screen for OHS-50 cells (AID 1347128);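 further: compound exposure lasted 48 h at 37 degrees C; nearly all actives have a fitted effect of over 55% in size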
Outline: as §1

[6] = qHTS of pediatric cancer cell lines to identify multiple opportunities for drug repurposing: Confirmatory screen for Saos-2 cells (AID 1347127); further: nearly all actives have a fitted effect of over 60% in size
Outline: as §1

[7] = qHTS of pediatric cancer cell lines to identify multiple opportunities for drug repurposing: Confirmatory screen for RD cells (AID 1347124);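 further: cells exposed to compound for 48 h before viability readout; nearly all actives have a fitted effect of over 65% in size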
Outline: as §1
Potency means the concentration at half of the fitted maximal effect.

Compound	Potency [1]	Potency [2]	Potency [3]	Potency [4]	Potency [5]	Potency [6]	Potency [7]
C[N+](C)([O-])CCNc1ccc(NCC[N+](C)(C)[O-])c2c1C(=O)c1c(O)ccc(O)c1C2=O	18.5 µM (active)	inactive	inactive	inactive			
CO[C@@H]1[C@@H](O)[C@H](O)[C@@H](n2c3c(Cl)cccc3c3c4c(c5c6cccc(Cl)c6[nH]c5c32)C(=O)NC4=O)O[C@@H]1CO	5.85 µM (active)	6.57 µM (active)	inactive	2.64 µM (active)	2.61 µM (active)		
COc1cc([C@@H]2c3cc4c(cc3[C@@H](O[C@@H]3O[C@@H]5CO[C@@H](c6cccs6)O[C@@H]5[C@H](O)[C@@H]3O)[C@H]3COC(=O)[C@H]23)OCO4)cc(OC)c1O	0.585 µM (active)	1.31 µM (active)		3.32 µM (active)		inactive	
COc1cccc2c1C(=O)c1c(O)c3c(c(O)c1C2=O)C[C@@](O)(C(C)=O)C[C@H]3O[C@H]1C[C@H](N)[C@H](O)[C@H](C)O1	0.585 µM (active)			0.662 µM (active)	2.08 µM (active)		2.61 µM (active)
CCc1cnn2c(NCc3ccc[n+]([O-])c3)cc(N3CCCC[C@@H]3CCO)nc12	inactive			inactive		inactive	inactive
Cc1cnc(Nc2ccc(CN3CCOCC3)cc2)nc1Nc1cccc(S(=O)(=O)NC(C)(C)C)c1	5.22 µM (active)			5.26 µM (active)	5.22 µM (active)	9.27 µM (active)	
COc1cc(C=CC(=O)CC(=O)C=Cc2ccc(O)c(OC)c2)ccc1O	17 µM (active)					33.9 µM (active)	
COC(=O)C=CC(=O)OC	23.3 µM (active)		4.14 µM (active)	inactive	inactive	inactive	
